Measurements reported in article PMC12548414.
About 20 (1%) of roughly 1,600 compounds showed an effect of 50% or more. Shown is part of a subset that was picked to be rich in strong results.

tested on: T1, E. coli pLC1021 (luc-trpAt trans-translation reporter); parameters: species or system Escherichia coli pLC1021; luc-trpAt non-stop luciferase reporter; luminescence rises when trans-translation is inhibited; normalized to KKL-35 and DMSO; conditions: reporter signal, KKL-35 = 100%; rise means trans-translation inhibition; 2 h, 20 µM
T1 construct: pLC1021 luc-trpAt reporter strain
Experimental: The luciferase screen was performed as previously described ([16]). […] 48 µL of cells was transferred to white 96-well plates, and 2 µL DMSO or 20 µM compound, or 20 µM KKL-35 was added. Plates were sealed with adhesive film, vortexed gently to mix, and incubated at room temperature for 2 h. 50 µL Bright-Glo reagent (Promega, Madison, WI) was added to each well, and the plates were sealed with adhesive film, vortexed vigorously, and incubated for an additional 10 min at room temperature. Luminescence was measured at 560 nm using a SpectraMax i3 microplate reader and readings for each plate were normalized to the average of three KKL-35-treated wells (positive control) and three DMSO-treated wells (negative control) within the plate to correct for plate-to-plate and day-to-day variations. Results from at least two biological repeats were averaged, and GraphPad Prism was used to plot the data. We screened a library of 1,601 anti-tubercular small molecules for their ability to inhibit trans-translation using a luciferase reporter in Escherichia coli. In this luc-trpAt reporter, the firefly luciferase gene has a trpA transcriptional terminator before the stop codon, such that luciferase is translated from a non-stop mRNA ([16]). When trans-translation is active, the luciferase will be tagged and degraded, but when trans-translation is inhibited, active luciferase will accumulate, resulting in a luminescent signal when luciferin is added. Luciferase activity was measured after growth in the presence of compounds from the library at 20 µM, using the known trans-translation inhibitor KKL-35 as a positive control (Fig. 1A) ([16], [17]). Compounds with activity one standard deviation above the median were scored as positive (Fig. S1 and Table S1).

Compound	% activation
CC1CN(c2ccc([N+](=O)[O-])cc2)CCN1C(=O)c1cccc(Br)c1 (centres unmarked) [KKL-1355]	0%
O=C(Oc1c(Cl)cc(Cl)c2cccnc12)c1ccccc1[N+](=O)[O-] [KKL-1418]	90%
NC1CCc2nc(-c3cccnc3)nc(Nc3cccc(C(F)(F)F)c3)c2C1 (centres unmarked) [KKL-0530]	124%
COC(=O)COc1ccc2c(=O)c(-c3ccccc3Cl)c(C)oc2c1 [KKL-0748]	0%
CCOC(=O)COc1ccc(C(=O)Nc2ccc(F)cc2)cc1 [KKL-0783]	0%
COCc1nnc(NC(=O)c2nnn(-c3ccccc3F)c2C)s1 [KKL-0547]	0%
COC(=O)CSc1nc(N)c2c3c(sc2n1)CCCC3 [KKL-0994]	9%
Cc1ccc(C2(O)CCN(CCNC(=O)c3oc4ccccc4c3C)CC2)cc1 [KKL-0340]	1%
O=C(CC12CC3CC(CC(C3)C1)C2)Nc1cccc(C(F)(F)F)c1 [KKL-1282]	0%
CC(C)(C)c1ccc(C(=O)Nc2ccc(NC(=S)NC(=O)c3cccs3)cc2)cc1 [KKL-0310]	0%
O=C(C[n+]1nc(CNc2ccc(Cl)cc2)n2c1CCCCC2)c1ccc(Br)cc1 [KKL-1021]	9%
CSCCC(=O)N1CCCC(C(=O)Nc2cccc(-c3cccc(C)c3)c2)C1 (stereo not drawn) [KKL-0499]	0%
CC(=O)Nc1ccc2cccc(O)c2n1 [KKL-0957]	55%
CCOc1ccc2nc(NC(=O)c3ccccn3)sc2c1 [KKL-0810]	0%
COC(=O)COc1ccc(NC(=O)c2ccccc2Br)cc1 [KKL-1572]	0%
CN(C)c1ccc(N=Nc2nc3ccccc3n2C)cc1 [KKL-1056]	0%
CC(C)c1ccc(OCC(=O)NNC(=S)NC(=O)c2ccco2)c(Br)c1 [KKL-0743]	24%
Cc1oc2ccccc2c1CN(CCCn1ccnc1)Cc1cccc(F)c1 [KKL-0544]	0%
Cc1ccc2nc(C(F)(F)F)c(C(=O)NCc3cccc(OC(C)C)c3)n2c1 [KKL-1772]	2%
Cc1c(C(=O)Oc2cccc3cccnc23)cccc1[N+](=O)[O-] [KKL-0952]	8%
O=C(Nc1cccc(Cl)c1)Nc1ccccc1OC(F)(F)C(F)F [KKL-0431]	21%
COc1cc2cc(-c3nc4ccccc4[nH]3)c(N)nc2cc1OC [KKL-0395]	22%

Compound	% activation
O=C(NCc1cnn(-c2cccc(F)c2)c1)c1cc(COc2cccc3cccnc23)on1 [KKL-0634]	2%
N#Cc1cccc(-c2ccc(NCC3CCC(CN(C(=O)O)c4cccnn4)CC3)nc2)c1 (stereo not drawn) [KKL-1855]	0%
O=C(Nc1nccs1)c1ccc(CSc2ccccc2)o1 [KKL-0586]	0%
CCc1c(C)c2ccc(OCC(=O)OC)c(C)c2oc1=O [KKL-1278]	0%
CC(C)(C)c1ccc(C(=O)NC(=S)N2CCCC2)cc1 [KKL-1436]	12%
Cc1cc(Cl)ccc1NC(=O)CCc1ccc(S(=O)(=O)NC(C)C)cc1 [KKL-1581]	0%
CCCCc1ccc(C(=O)Nc2nccc3ccccc23)nc1 [KKL-1763]	50%
CCN(CC)c1ccc(NC(S)=NCCc2ccc(OC)c(OC)c2)cc1 [KKL-1550]	0%
Cc1ccccc1/C=C/c1ccc2cccc(O)c2n1 [KKL-0432]	11%
CCC1CCCCN1C(=O)COC(=O)c1cc2ccccc2cc1O (centres unmarked) [KKL-0823]	0%
O=C(NCc1cc(Cl)cc(Cl)c1)c1c(C(F)(F)F)nc2ccccn12 [KKL-1807]	0%
CN(CCn1ccnc1)Cc1cn(Cc2ccccc2)nc1-c1cc2ccccc2o1 [KKL-0649]	0%
Clc1ccc(OCCCCCn2ccnc2)c(Cl)c1 [KKL-0421]	0%
Cc1nc2ccccn2c1C(=O)Nc1ccc(C(C)(C)C)cc1 [KKL-1770]	0%
CSc1nc2nc3c(c(O)n2n1)CCCC3 [KKL-1033]	0%
CCc1ccc(Nc2nnc(SCc3cc(C)on3)s2)cc1 [KKL-1791]	0%
Clc1nnc(N2CCCC2)c2ccccc12 [KKL-1738]	0%
CCC(C)c1ccc(O)c(NC(=S)NC(=O)c2ccc(-c3ccc(Cl)cc3)o2)c1 (stereo not drawn) [KKL-0745]	0%
O=C(/C=C/c1cccc(C(F)(F)F)c1)Nc1cccc(C(F)(F)F)c1 [KKL-1369]	0%
Cc1[nH]c2ccccc2c1/C=C1\SC(=N)N(c2nccs2)C1=O [KKL-1143]	6%
O=C(Nc1ccc(Oc2cccnc2)cc1)C1Oc2ccccc2O1 [KKL-0696]	0%
O=C(Oc1cccc2cccnc12)C(Cc1ccccc1)N1C(=O)C2C3CCC(C3)C2C1=O (centres unmarked) [KKL-1364]	9%
